Test results: ChEMBL document CHEMBL3988442, “University of Dundee, Small-Polar-MMV Screening Library” (2021)
About 13,000 (27%) of roughly 48,000 compounds showed an effect of 50% or more. Some of the results follow.

Test system: Wolbachia pipientis
Assay: Anti-Wolbachia Cell-Based Screen
Format: functional
Parameters: scale not given: in the data most compounds retested in dose-response had high values
Details: 5 µM

Structure (SMILES) | Percent Effect [%]
COC(=O)c1ccc(C(=O)NCC2(O)CCOCC2)cc1 | 130.4
O=C(CC1CC1)N1C[C@H]2CN(CC3CC3)C(=O)[C@H]2C1 | -33.8
CCS(=O)(=O)N1CCc2ccc(NC(=O)Nc3ccccc3)cc21 | 185.4
CC(CNCc1ccncc1)Oc1ccccn1.Cl (centres undefined) | 14.12
CC(C)CCN1CCN(C(=O)c2cccnc2-n2cncn2)CC1 | 7.327
Cc1nnc(NCCc2coc(-c3ccc(F)cc3)n2)c(C#N)c1C | 5.844
CCCC(NC(=O)c1cc(C)n(C2CC2)c1C)c1nnn[nH]1 (centres undefined) | 4.085
Cc1ccc(C(=O)NCCC2CCN(C)CC2)cc1N(C)S(C)(=O)=O | -13.52
CCOc1ccccc1C(=O)NS(=O)(=O)c1ccc2c(c1)OCCCO2 | -4.596
CCC(CNC(=O)c1nc(=O)[nH][nH]1)Oc1cccc(C(F)(F)F)c1 (centres undefined) | -1.128
CCc1nc2n(n1)CCCC2NC(=O)Nc1cccc(F)c1F (centres undefined) | -21.46
CC(C)N(CC(N)=O)Cc1cccc(C(F)(F)F)c1 | -6.914
Cc1nn(C)c(C)c1C1CCCN1C(=O)CCCNc1ncccn1 (centres undefined) | 79.99
Cc1ccc(-c2cc(N)c(=O)n(C(C)C(N)=O)n2)o1 (centres undefined) | 92.46
c1cnc(N2CCC(NCc3cnc(C4CCC4)s3)CC2)nc1 | 3.36
CC(C)NC(=O)N1CC[C@@H](N(C)C)[C@@H]1Cc1ccccc1.O=C(O)C(F)(F)F | 0.7735
CCO[C@H]1CC[C@H]2[C@H]1OCCN2CCOCc1ccccc1.O=C(O)C(F)(F)F | -37.65
CCOC(=O)[C@]12CCCN(Cc3nccs3)C[C@H]1CN(CCOC)C2.O=C(O)C(F)(F)F.O=C(O)C(F)(F)F | -1.05
c1cnnc(N2CCCC(NCc3ccc(-n4ccnc4)cc3)C2)c1 (centres undefined) | 2.731
COCCN1CCN(CC(=O)N(C)Cc2cccc(F)c2)CC1C (centres undefined) | -2.425
CN(CC(=O)N(C)C1CCCCC1)Cc1nc2ccccc2c(=O)[nH]1 | -1.325
Cc1cccc(Cc2nc3c([nH]2)CCCNC3=O)c1 | -1.705
CNc1cccc(C2CCCN(C(=O)c3ccn(C)n3)C2)n1 (centres undefined) | 117.7
O=C(CCc1cc2n(n1)CCCN(CCc1ccccc1)C2)NC1CC1 | 113.2
Cc1nc2ccccc2nc1CN1CCCC1Cn1cncn1 (centres undefined) | -6.198
Cn1nc(C2CN(C(=O)c3cccnc3)C2)c2nccnc21 | 106.4
O=C(O)c1ccc(CCNC(=O)C2(c3ccccc3)CC2)cc1 | 2.318
Cc1ccc2c(c1)CCC21CCN(CCO)CC1 | 9.958
COc1ccc(C(CNC(=O)c2cnc(C)cn2)N2CCOCC2)cc1 (centres undefined) | 15.25
